Experiments:
Assay in all cases: yeast three-hybrid, YBZ-1, SC-Leu-His + 0.5 mM 3-AT, 4 days
Conditions in all cases: tags: N-Gal4 AD-HA kept; label: inside an RPR1-promoter hybrid RNA with tandem MS2 sites; ssRNA
PUM1 PUF domain R5-RMC = PUM1 PUF domain R5-RMC (Homo sapiens, UniProt Q14671 828-1176, C1007R;R1008M;Q1011C)
How it was run: (§1)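 Pumilio-1 PUF domain libraries, randomized (NNK) at the three base-contacting residues of each repeat, were co-expressed with matching RNA elements from a centromeric plasmid in strain YBZ-1 (LexA–MS2 coat fusion, HIS3 reporter). Transformants were plated on SC-Leu (input) and SC-Leu-His + 0.5 mM 3-AT (selection) for four days, and repeat regions were PCR-amplified and Illumina-sequenced. The interaction score is the log2 change in variant frequency from input to selection, with pseudocount 1 where absent.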

PUM1 PUF domain R5-PRD = PUM1 PUF domain R5-PRD (Homo sapiens, UniProt Q14671 828-1176, C1007P;Q1011D)
How it was run: as §1

PUM1 PUF domain R5-TAR = PUM1 PUF domain R5-TAR (Homo sapiens, UniProt Q14671 828-1176, C1007T;R1008A;Q1011R)
How it was run: as §1

PUM1 PUF domain R5-RND = PUM1 PUF domain R5-RND (Homo sapiens, UniProt Q14671 828-1176, C1007R;R1008N;Q1011D)
How it was run: as §1

PUM1 PUF domain R5-RAK = PUM1 PUF domain R5-RAK (Homo sapiens, UniProt Q14671 828-1176, C1007R;R1008A;Q1011K)
How it was run: as §1

PUM1 PUF domain R3-VYD = PUM1 PUF domain R3-VYD (Homo sapiens, UniProt Q14671 828-1176, C935V;R936Y;Q939D)
How it was run: as §1

PUM1 PUF domain R3-GFL = PUM1 PUF domain R3-GFL (Homo sapiens, UniProt Q14671 828-1176, C935G;R936F;Q939L)
How it was run: as §1

PUM1 PUF domain R4-WGT = PUM1 PUF domain R4-WGT (Homo sapiens, UniProt Q14671 828-1176, N971W;H972G;Q975T)
How it was run: as §1

PUM1 PUF domain R5-AFY = PUM1 PUF domain R5-AFY (Homo sapiens, UniProt Q14671 828-1176, C1007A;R1008F;Q1011Y)
How it was run: as §1

PUM1 PUF domain R4-NRV = PUM1 PUF domain R4-NRV (Homo sapiens, UniProt Q14671 828-1176, H972R;Q975V)
How it was run: as §1

PUM1 PUF domain R3-SRL = PUM1 PUF domain R3-SRL (Homo sapiens, UniProt Q14671 828-1176, C935S;Q939L)
How it was run: as §1

PUM1 PUF domain R4-WGR = PUM1 PUF domain R4-WGR (Homo sapiens, UniProt Q14671 828-1176, N971W;H972G;Q975R)
How it was run: as §1

PUM1 PUF domain R6-VYL = target: T1, PUM1 PUF domain R6-VYL (Homo sapiens, UniProt Q14671 828-1176, N1043V;Q1047L)
T1 sequence: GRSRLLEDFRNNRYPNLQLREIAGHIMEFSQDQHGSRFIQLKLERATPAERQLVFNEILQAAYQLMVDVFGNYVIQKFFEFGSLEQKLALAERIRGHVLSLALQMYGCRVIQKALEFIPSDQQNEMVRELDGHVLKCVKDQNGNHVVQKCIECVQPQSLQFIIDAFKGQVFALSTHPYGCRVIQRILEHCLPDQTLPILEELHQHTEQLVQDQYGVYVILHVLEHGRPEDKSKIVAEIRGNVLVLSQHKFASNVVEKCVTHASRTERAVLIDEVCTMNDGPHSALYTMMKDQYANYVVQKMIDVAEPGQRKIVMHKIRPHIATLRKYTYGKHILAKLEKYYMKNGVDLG
How it was run: as §1

PUM1 PUF domain R3-CFD = PUM1 PUF domain R3-CFD (Homo sapiens, UniProt Q14671 828-1176, R936F;Q939D)
How it was run: as §1

GGCUAGAACUAGUGGAUCCCCCGGCGCCCGGCGGCUCGAGCCCGGGUAAGUGUCAAUAGUCUGCAUGCCGCCGGGCGCCAUGCCUGCAGGUCGACUCUAGAAAACAUG
binding signal (PUM1 PUF domain R5-RMC): 3.26 log2 enrichment (interaction score)
binding signal (PUM1 PUF domain R5-PRD): 2.8 log2 enrichment (interaction score)
binding signal (PUM1 PUF domain R5-TAR): 5.36 log2 enrichment (interaction score)
binding signal (PUM1 PUF domain R5-RND): 5.27 log2 enrichment (interaction score)
binding signal (PUM1 PUF domain R5-RAK): 3.03 log2 enrichment (interaction score)

GGCUAGAACUAGUGGAUCCCCCGGCGCCCGGCGGCUCGAGCCCGGGUAAGUGUAAAUAGUCUGCAUGCCGCCGGGCGCCAUGCCUGCAGGUCGACUCUAGAAAACAUG
binding signal (PUM1 PUF domain R3-VYD): 6.46 log2 enrichment (interaction score)
binding signal (PUM1 PUF domain R3-GFL): 4.38 log2 enrichment (interaction score)
binding signal (PUM1 PUF domain R4-WGT): 3.43 log2 enrichment (interaction score)
binding signal (PUM1 PUF domain R5-PRD): 3.41 log2 enrichment (interaction score)
binding signal (PUM1 PUF domain R5-AFY): 2.38 log2 enrichment (interaction score)
binding signal (PUM1 PUF domain R4-NRV): 1.46 log2 enrichment (interaction score)
binding signal (PUM1 PUF domain R5-RND): 0.31 log2 enrichment (interaction score)
binding signal (PUM1 PUF domain R3-SRL): 3.65 log2 enrichment (interaction score)
binding signal (PUM1 PUF domain R4-WGR): 0.32 log2 enrichment (interaction score)
binding signal (PUM1 PUF domain R6-VYL): 0.58 log2 enrichment (interaction score)
binding signal (PUM1 PUF domain R3-CFD): 3.85 log2 enrichment (interaction score)

GGCUAGAACUAGUGGAUCCCCCGGCGCCCGGCGGCUCGAGCCCGGGUAAGUGUACAUAGUCUGCAUGCCGCCGGGCGCCAUGCCUGCAGGUCGACUCUAGAAAACAUG
binding signal (PUM1 PUF domain R4-WGT): 2.69 log2 enrichment (interaction score)
binding signal (PUM1 PUF domain R4-NRV): 1.97 log2 enrichment (interaction score)
binding signal (PUM1 PUF domain R4-WGR): 3.78 log2 enrichment (interaction score)

Source: article PMC8384837, “Expanding the binding specificity for RNA recognition by a PUF domain”
